# Tests used:
# [1] = target: T1, Ephrin type-A receptor 3 (Homo sapiens) (UniProt P29320); settings: at 10 µM
# T1 sequence (whole entry): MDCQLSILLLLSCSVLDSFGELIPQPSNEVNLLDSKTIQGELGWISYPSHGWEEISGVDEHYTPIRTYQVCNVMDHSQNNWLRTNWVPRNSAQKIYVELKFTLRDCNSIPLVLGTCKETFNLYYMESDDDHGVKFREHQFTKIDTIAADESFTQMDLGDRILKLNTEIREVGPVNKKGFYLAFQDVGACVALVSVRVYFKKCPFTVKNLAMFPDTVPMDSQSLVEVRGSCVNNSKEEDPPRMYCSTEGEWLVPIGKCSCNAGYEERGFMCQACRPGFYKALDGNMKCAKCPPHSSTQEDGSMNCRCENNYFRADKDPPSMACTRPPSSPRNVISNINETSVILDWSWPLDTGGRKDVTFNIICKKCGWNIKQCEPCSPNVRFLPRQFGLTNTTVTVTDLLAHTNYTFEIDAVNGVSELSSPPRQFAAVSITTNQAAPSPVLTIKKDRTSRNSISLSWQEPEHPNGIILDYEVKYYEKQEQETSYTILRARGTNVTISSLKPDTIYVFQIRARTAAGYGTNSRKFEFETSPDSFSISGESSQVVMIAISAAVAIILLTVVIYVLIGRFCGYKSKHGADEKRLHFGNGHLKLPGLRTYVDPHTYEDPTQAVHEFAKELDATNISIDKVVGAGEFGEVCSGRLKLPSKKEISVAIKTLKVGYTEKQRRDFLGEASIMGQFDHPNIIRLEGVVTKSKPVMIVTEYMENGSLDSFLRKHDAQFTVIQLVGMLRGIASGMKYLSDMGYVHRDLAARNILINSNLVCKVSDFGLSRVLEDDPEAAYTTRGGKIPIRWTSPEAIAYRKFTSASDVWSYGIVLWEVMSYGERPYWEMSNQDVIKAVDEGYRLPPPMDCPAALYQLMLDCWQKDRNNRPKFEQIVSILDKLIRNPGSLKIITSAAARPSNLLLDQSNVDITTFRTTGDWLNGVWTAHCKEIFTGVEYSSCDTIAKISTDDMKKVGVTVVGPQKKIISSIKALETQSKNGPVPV
# [2] = target: Ephrin type-A receptor 4 (Homo sapiens) (UniProt P54764); settings: at 1 µM
# Chain of Ephrin type-A receptor 4 (Homo sapiens) (P54764 whole entry): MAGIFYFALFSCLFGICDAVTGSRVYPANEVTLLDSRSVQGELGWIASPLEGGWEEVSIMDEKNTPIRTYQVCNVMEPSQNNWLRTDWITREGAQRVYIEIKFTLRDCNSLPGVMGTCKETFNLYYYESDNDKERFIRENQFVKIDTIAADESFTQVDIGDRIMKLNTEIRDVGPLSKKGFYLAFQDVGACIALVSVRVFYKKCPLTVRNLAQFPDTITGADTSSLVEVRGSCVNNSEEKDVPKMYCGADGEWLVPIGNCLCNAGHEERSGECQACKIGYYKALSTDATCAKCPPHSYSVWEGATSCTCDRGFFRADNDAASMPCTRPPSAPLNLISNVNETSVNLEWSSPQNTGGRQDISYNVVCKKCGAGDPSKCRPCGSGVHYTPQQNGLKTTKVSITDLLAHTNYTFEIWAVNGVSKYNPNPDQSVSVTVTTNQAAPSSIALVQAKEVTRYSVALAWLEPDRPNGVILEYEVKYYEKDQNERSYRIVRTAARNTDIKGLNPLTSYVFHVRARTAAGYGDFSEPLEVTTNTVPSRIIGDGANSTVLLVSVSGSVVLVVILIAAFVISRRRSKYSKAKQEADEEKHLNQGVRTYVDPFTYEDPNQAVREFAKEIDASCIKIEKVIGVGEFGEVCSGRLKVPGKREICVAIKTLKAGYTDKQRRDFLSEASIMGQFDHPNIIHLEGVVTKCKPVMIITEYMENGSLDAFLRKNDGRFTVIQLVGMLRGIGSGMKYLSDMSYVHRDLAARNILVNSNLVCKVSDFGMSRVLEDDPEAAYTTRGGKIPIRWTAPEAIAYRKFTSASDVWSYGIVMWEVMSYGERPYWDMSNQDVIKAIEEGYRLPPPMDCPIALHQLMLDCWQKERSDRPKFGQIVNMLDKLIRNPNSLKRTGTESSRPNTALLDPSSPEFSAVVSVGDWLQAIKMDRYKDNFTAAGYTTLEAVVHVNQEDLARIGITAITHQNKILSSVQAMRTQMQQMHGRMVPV
# [3] = target: Ephrin type-A receptor 4 (Homo sapiens) (UniProt P54764); settings: at 10 µM
# [4] = target: Ephrin type-A receptor 5 (Homo sapiens) (UniProt P54756); settings: at 1 µM
# Chain of Ephrin type-A receptor 5 (Homo sapiens) (P54756 whole entry): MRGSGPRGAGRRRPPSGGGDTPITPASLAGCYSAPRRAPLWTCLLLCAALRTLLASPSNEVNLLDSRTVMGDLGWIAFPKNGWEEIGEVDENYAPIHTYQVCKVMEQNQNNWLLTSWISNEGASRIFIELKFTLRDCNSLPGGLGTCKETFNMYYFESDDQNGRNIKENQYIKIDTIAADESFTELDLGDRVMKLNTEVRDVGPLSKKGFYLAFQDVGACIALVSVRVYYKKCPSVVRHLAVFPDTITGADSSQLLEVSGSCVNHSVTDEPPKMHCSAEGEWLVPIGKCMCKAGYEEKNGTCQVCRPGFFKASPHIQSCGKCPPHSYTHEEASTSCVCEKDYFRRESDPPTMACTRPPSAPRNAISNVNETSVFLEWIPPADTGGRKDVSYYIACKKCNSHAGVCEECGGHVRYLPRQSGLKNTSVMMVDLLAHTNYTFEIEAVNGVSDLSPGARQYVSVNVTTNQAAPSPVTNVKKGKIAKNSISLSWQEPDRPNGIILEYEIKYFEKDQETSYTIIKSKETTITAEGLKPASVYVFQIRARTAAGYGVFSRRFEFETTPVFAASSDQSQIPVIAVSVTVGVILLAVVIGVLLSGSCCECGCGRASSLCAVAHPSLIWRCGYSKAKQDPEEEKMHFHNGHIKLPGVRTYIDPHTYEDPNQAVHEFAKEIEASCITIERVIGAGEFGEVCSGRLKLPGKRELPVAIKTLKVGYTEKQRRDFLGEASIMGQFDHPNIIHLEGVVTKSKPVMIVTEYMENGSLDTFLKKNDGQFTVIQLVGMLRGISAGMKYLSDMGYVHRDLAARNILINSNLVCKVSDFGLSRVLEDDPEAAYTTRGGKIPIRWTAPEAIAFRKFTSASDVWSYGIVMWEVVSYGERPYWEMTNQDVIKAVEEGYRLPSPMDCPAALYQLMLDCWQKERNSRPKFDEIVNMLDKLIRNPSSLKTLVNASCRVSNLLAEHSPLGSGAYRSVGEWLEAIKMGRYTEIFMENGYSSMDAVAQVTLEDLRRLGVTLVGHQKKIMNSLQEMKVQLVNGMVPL
# [5] = target: Ephrin type-A receptor 5 (Homo sapiens) (UniProt P54756); settings: at 10 µM
# [6] = target: Ephrin type-A receptor 7 (Homo sapiens) (UniProt Q15375); settings: at 1 µM
# Chain of Ephrin type-A receptor 7 (Homo sapiens) (Q15375 28-998 limits assumed): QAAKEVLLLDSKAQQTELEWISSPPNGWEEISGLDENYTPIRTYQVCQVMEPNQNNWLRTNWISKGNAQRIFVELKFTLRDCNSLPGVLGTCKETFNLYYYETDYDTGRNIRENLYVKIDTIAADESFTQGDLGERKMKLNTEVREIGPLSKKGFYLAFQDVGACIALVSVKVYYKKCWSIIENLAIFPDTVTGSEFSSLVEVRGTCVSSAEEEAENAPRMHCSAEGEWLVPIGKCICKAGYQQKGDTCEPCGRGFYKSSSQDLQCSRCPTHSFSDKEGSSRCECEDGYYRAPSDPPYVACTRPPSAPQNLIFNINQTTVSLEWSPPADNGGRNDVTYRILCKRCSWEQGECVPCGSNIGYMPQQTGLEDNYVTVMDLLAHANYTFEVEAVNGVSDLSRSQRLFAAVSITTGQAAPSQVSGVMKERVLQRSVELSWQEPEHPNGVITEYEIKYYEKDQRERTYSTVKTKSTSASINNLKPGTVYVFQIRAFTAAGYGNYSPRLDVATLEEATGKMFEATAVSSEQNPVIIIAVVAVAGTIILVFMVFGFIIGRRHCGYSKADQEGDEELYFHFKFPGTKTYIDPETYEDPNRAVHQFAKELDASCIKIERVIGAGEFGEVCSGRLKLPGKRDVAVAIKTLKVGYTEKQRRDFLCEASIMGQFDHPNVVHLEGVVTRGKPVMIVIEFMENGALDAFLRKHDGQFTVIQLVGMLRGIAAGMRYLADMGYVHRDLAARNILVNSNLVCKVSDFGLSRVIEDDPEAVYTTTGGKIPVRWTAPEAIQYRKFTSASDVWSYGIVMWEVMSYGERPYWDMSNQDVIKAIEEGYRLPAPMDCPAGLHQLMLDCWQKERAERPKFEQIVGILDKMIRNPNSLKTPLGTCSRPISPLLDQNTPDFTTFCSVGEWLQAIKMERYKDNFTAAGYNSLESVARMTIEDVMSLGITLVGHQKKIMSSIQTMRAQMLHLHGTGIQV
# [7] = target: Ephrin type-A receptor 7 (Homo sapiens) (UniProt Q15375); settings: at 10 µM
# [8] = target: T2, Ephrin type-A receptor 8 (Homo sapiens) (UniProt P29322); settings: at 1 µM
# T2 sequence (whole entry): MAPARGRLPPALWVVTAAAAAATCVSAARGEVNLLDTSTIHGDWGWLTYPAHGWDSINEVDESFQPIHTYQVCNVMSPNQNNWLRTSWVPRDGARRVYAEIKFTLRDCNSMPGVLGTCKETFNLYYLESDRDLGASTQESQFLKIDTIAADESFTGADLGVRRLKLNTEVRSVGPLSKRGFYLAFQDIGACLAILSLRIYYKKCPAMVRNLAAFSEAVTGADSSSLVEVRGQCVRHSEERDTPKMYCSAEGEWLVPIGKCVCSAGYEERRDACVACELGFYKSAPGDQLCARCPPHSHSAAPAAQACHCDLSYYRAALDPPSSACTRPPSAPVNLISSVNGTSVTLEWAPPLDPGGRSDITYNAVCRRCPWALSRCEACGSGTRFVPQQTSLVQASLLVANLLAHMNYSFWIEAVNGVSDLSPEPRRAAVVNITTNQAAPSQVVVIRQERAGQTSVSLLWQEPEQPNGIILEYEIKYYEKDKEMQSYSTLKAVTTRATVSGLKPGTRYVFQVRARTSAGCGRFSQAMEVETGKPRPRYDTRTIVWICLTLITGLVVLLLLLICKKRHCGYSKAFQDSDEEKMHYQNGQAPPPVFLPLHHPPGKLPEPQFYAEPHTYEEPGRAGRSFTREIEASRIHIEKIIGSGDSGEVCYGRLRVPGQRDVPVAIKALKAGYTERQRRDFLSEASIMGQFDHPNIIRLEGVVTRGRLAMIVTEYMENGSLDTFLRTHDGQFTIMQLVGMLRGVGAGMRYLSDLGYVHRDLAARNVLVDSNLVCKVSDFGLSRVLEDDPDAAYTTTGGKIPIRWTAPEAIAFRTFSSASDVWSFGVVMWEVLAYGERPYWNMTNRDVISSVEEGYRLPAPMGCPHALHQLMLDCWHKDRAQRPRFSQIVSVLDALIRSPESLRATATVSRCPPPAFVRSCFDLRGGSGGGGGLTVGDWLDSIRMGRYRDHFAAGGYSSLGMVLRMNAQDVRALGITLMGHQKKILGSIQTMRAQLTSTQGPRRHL
# [9] = target: T2, Ephrin type-A receptor 8 (Homo sapiens); settings: at 10 µM
# [10] = target: T3, Ephrin type-B receptor 1 (Homo sapiens) (UniProt P54762); settings: at 1 µM
# T3 sequence (whole entry): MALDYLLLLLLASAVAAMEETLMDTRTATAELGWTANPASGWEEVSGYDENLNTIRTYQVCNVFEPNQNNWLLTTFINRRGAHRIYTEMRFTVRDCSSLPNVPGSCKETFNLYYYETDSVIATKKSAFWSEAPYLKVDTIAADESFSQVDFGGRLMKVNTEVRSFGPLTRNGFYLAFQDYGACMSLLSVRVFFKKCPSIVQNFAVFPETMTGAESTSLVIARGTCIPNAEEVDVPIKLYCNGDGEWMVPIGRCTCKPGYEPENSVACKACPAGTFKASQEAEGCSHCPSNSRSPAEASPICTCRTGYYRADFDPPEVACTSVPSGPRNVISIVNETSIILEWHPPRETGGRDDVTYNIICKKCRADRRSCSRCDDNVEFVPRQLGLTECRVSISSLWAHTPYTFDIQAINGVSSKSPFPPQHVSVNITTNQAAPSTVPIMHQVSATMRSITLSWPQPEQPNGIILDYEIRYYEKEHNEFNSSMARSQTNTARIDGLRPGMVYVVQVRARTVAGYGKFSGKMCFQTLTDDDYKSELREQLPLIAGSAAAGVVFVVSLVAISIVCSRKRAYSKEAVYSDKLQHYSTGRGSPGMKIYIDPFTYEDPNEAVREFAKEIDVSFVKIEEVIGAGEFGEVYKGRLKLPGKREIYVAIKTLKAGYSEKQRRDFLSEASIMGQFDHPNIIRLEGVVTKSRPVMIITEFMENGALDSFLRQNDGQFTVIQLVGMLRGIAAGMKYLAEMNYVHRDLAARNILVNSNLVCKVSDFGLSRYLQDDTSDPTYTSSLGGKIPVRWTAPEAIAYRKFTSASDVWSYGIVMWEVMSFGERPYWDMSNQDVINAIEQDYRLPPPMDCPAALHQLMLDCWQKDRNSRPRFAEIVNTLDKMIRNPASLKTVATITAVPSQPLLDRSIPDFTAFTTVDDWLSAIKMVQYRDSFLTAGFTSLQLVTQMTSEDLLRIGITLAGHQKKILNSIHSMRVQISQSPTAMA
smiles,measurement,setting,value
Oc1n[nH]c2nnc(-c3c(-c4ccccc4)nn4ccccc34)cc12,residual activity,[1],90%
same,residual activity,[2],96%
same,residual activity,[3],103%
same,residual activity,[4],113%
same,residual activity,[5],95%
same,residual activity,[6],94%
same,residual activity,[7],88%
same,residual activity,[8],86%
same,residual activity,[9],89%
same,residual activity,[10],97%

# Source: ChEMBL document CHEMBL2218924, “A broad activity screen in support of a chemogenomic map for kinase signalling research and drug discovery” (Biochem J, 2013)
